High-throughput results (PubChem BioAssay)
The full list was thinned out, with hits kept by preference.
HT1080 IDH1KD tx: HT-1080 IDH1 knockdown cell toxicity (counter line); Potency, µM (series often up to 46.1 µM), for the others: top-dose activity, negative = toxicity, usual class: cytotoxic; AID 686971; hit rate 2% among 360,000; HT-1080 IDH1 knockdown viability, ATP luminescence, 48 h;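 further: potency means the concentration at half of the fitted maximal effect; 0% = DMSO wells and -100% = cell-free medium wells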
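Assay cells: HT-1080 with IDH1 knockdown, 750 per well, RPMI/5% FBS. Exposure: 48 h at 37 °C following 2 h pre-incubation. Read: CellTiter-Glo luminescence; fitted concentration-response, curve class assigned.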
IL-1B inflam inh: inflammasome signaling inhibition, IL-1 beta readout; hit rate 4.7% among 360,000; AID 743279; activity change, % at 57.5 µM; THP-1 LPS/ATP IL-1B secretion, AlphaLISA, 16 h; active compounds read low; in the data active means activity change below about -50%; inconclusive means mostly about -30% to -49%
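THP-1 cells pretreated 1 hr with compounds (up to 57.5 uM final), then stimulated with LPS (250 ng/mL final) plus ATP (1.25 mM final); secreted IL-1B measured by AlphaLISA after 16 hr, decreased signal indicating inhibition.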
TDP1 cell CPT: DT40-hTDP1 cell growth loss with CPT | hit rate 12% among 420,000 | Potency, µM (highest dose often 46.2 µM), for inactives: at the highest dose activity change, negative = growth inhibition, most hits filed as inhibitors | chicken DT40 Tdp1-/-;hTDP1 cells + 20 nM CPT, ATP luminescence, 48 h; further: potency means the concentration at half of the fitted maximal effect; nearly all actives have a fitted effect of over 55% in size
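Chicken DT40 Tdp1-/- cells stably complemented with human TDP1 were seeded at 400 cells/well in medium containing 20 nM camptothecin, exposed to pin-transferred compounds, and grown at 37 °C for at least 48 hr. Viability was read as ATP luminescence.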
HT1080-NT tox: kills 2HG-producing HT-1080-NT fibrosarcoma cells. hit rate 1.6% among 360,000. Potency, µM (top dose mostly 46.1 µM), for inactives: at the highest dose activity, negative = less viability, most hits filed as cytotoxic. HT-1080-NT fibrosarcoma viability, CellTiter-Glo ATP luminescence, 48 h. AID 686970;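 further: NT is the 2HG producing partner of a matched IDH1 knockdown line; potency means the concentration at half of the fitted maximal effect; 0% = DMSO-treated cells and -100% = media-only wells without cells; nearly all actives have a fitted effect of over 55% in size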
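Viability of the 2HG-overproducing fibrosarcoma line after 48 hours of compound exposure at 37 degrees C was determined by luminescence with CellTiter-Glo, and concentration-effect curves were then fitted and categorized.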
12-LOX inh: inhibitors of human 12S-lipoxygenase ALOX12. AID 1671190. purified 12hLO, xylenol orange hydroperoxide absorbance. P18054. Potency, µM (doses to about 108 µM), for inactives: at the highest dose activity change, negative = inhibition, usual class: inhibitors. hit rate 1.1% among 580,000; further: potency means the concentration at half of the fitted maximal effect
Target sequence (P18054 whole entry, looked up): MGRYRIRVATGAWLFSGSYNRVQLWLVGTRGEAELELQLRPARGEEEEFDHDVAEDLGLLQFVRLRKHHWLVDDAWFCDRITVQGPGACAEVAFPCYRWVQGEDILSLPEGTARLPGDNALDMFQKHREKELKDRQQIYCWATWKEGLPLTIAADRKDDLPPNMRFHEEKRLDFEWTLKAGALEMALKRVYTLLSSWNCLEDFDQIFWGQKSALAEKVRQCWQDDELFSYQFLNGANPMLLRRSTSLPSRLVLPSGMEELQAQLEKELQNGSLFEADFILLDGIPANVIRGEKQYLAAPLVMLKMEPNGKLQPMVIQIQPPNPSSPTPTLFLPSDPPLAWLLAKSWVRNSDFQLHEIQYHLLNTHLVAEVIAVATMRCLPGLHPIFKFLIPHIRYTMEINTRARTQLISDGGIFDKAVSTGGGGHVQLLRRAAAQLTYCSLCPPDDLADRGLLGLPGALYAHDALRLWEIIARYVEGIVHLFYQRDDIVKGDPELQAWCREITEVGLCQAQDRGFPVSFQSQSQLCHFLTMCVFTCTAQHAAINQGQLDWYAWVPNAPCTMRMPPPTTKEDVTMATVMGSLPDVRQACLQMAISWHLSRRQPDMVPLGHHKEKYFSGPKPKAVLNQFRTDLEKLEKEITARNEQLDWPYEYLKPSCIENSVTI
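Hydroperoxide product was detected by ferrous iron/xylenol orange as the 573 to 405 nm absorbance ratio. Arachidonic acid at 40 uM (final) was turned over for 30 min at room temperature by 150 nM human 12hLO, pH 7.0 Hepes buffer, after 15 min compound preincubation.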
TDP1 cell noCPT: qHTS for Inhibitors of human tyrosyl-DNA phosphodiesterase 1 (TDP1): qHTS in cells in absence of CPT | DT40 Tdp1-/- hTDP1 cells, no CPT, ATP luminescence, 48 h | Potency, µM (doses to about 46.2 µM), without a hit: at the highest dose activity change, negative = growth inhibition, usual class: inhibitors | hit rate 15% among 420,000; further: potency means the concentration at half of the fitted maximal effect; nearly all actives have a fitted effect of over 55% in size
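Stably hTDP1-transfected Tdp1-null chicken DT40 cells were treated with library compounds minus camptothecin and grown for at least 48 hr at 37 °C, after which cellular ATP was quantified by luminescence.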
* hit, by the source's call; ? = inconclusive; / = no result shown; [ ] = dose if it differs, or a comment. Unless noted, the call rests on the fitted dose curve; in most records, active means well fitted curve in the direction sought with a large enough effect; inconclusive means small, poorly fitted or top-dose-only effect, or another doubt; inactive means no such curve, though single readings can be large; an effect the other way counts as inactive or inconclusive. Unless noted, on the % scale 0 is the no-effect control and ±100 the full control effect.

SMILES	HT1080 IDH1KD tx	IL-1B inflam inh	TDP1 cell CPT	HT1080-NT tox	12-LOX inh	TDP1 cell noCPT
Cc1cccc(N2CCN(C(=O)c3ccc4c(c3)c(C)c(C)n4C)CC2)c1C	/	/	-20.4%	/	-21.8%	?
CCOc1ccc(CCNC(=O)C2CCN(c3ncnc4c3nc3n4CCCCC3)CC2)cc1	/	/	?	/	13.4%	-5.6%
N#Cc1c(NCCN)nc(-c2ccco2)c2c1CCCC2	?	-104.8*	?	?	-12.6%	?
COc1ccc2c(c1)c(C(=O)CNc1nc(C)cs1)c(C)n2C	1.8%[9.24 µM]	?	?	-25.8%	8.91µM*	20.6µM*
COc1cc2c(cc1OC)C(c1cccs1)N(C(=S)NC(C)C)CC2 (stereo not given)	-10.6%	-26.6	?	?	158.3%	14.6µM*
CCCC1=Nc2cc(C(=O)NCc3ccc(OC)cc3)ccc2Sc2ccc(C)cc21	/	/	14.6µM*	/	-24.5%	9.2µM*
COC(=O)c1ccc(C(=O)N2CCc3c(C(=O)NC(C)c4ccco4)c(OC)cc(=O)n3CC2)cc1 (stereo not given)	/	/	-1.3%	/	1.8%	-3.8%
Cc1ccc(C(=O)N[C@@H]2CN(c3ncccn3)C[C@H]2CO)nc1	/	/	/	/	33.9%	/
CO/N=C/NC(=O)NOCc1ncc(C(F)(F)F)cc1Cl	-0.4%	-10.8	-9.9%	-2.3%	0.0%	0.3%
O=C1NC(C(=O)Nc2ccccc2F)Cn2cccc21 (stereo not given)	/	/	/	/	24.9%	/
O=C(O)COc1ccc(OCCNC[C@H](O)COc2ccccc2)cc1	/	/	-1.8%	/	1.4%	-8.9%
Cc1oc2c(c1C(=O)NCc1cccnc1)C(=O)c1ccccc1C2=O	2.59µM*	-80.6*	0.92µM*	4.11µM*	/	1.03µM*
CC[C@@]1(c2ccccc2OC)C(=O)N(C(=O)OC)N1C(=O)OC	-12.4%	-87.3*	?	-27.4%	/	?
CN1CCc2c(OCC(=O)NC3CCCCC3)cccc2C1=O	8.3%	0.0	-0.6%	7.5%	0.0%	-3.9%
Cc1cc(N2CCN(c3ccc([N+](=O)[O-])c4cccnc34)CC2)c2ccccc2n1	?	-94.4*	8.2µM*	?	/	5.8µM*
CCCC(=O)N1CCCC(c2noc(COc3ccccc3F)n2)C1 (stereo not given)	/	/	/	/	30.3%	/
COC(=O)c1c(COc2cccnc2[N+](=O)[O-])nc2ccccc2c1C	/	/	/	/	-4.7%	/
Cc1ccc(-c2noc([C@@H]3CCCN3C(=O)Cc3cccc(C)c3)n2)cc1	/	/	/	/	-8.2%	/
COc1ccc(Cl)cc1Nc1nc2ccc(C(=O)c3ccccc3)cc2n2cnnc12	/	/	-11.9%	/	?	-17.5%
Cc1occc1C(=O)n1nnc2ccccc21	0.2%	-8.9	?	-3.5%	-12.1%	20.6µM*
Cc1ccc(S(=O)(=O)N(CC(=O)NCCSCc2ccco2)c2cc(C)ccc2C)cc1	-9.7%	-23.9	15.8µM*	-20.3%	39.8µM*	?
Cc1cccc(N2CCN(Cc3ncc(-c4ccccc4)o3)CC2)c1C	/	/	/	/	-10.6%	/
O=C(NCCOc1cccc2cccnc12)C1CCCN(C2CCCC2)C1 (stereo not given)	/	/	/	/	48.3%	/
O=C(CS(=O)Cc1ccco1)NC/C=C\COc1cc(CN2CCCCC2)ccn1 (stereo not given)	/	/	-16.4%	/	/	-19.1%
CC(=O)Nc1ccc(CN(C)c2c(C)nc3ccc(C(=O)N(C)Cc4ccccc4)cn23)cc1	-0.3%	0.0	?	-0.1%	20.6%	16.4µM*
SMILES	HT1080 IDH1KD tx	IL-1B inflam inh	TDP1 cell CPT	HT1080-NT tox	12-LOX inh	TDP1 cell noCPT
CCc1cccc(C)c1Nc1c(-c2cccc(O)c2)nc2sccn12	/	/	14.6µM*	/	?	16.4µM*
Cc1onc(-c2ccccc2Cl)c1C(=O)NCc1cccnc1	-2.5%	-14.0	-17.4%	-1.1%	-26.9%	-0.3%
O=[S+]1([O-])NC2(CCN(Cc3ccc(C(F)(F)F)cc3)CC2)CNc2ccccc21	/	/	/	/	47.3%	/
c1ccc2c(c1)ncn2CCCCOc1ccc2c(c1)CCC2	3.5%	-29.3	?	-3.0%	?	29.1µM*
CCOC(=O)N1CCN(C(=O)CCC(=O)c2ccc(OCC)cc2)CC1	22.1%	21.2	8.1%	17.6%	4.2%	-15.4%
CCC1CCCCN1S(=O)(=O)c1ccc(C(=O)Nc2nnc(-c3ccccc3Cl)o2)cc1 (stereo not given)	8.2µM*	35.6	5.17µM*	?	/	6.51µM*
CCOC(=O)C1CCN(C2=NC(=O)/C(=C/c3ccc(O)cc3)S2)CC1	8.2%	27.7	?	20.7%	/	7.31µM*
CC(=O)Nc1cccc(-c2ccnc3c2CC(C(=O)NCc2cccnc2)O3)c1 (stereo not given)	?	21.9	-13.1%	?	12.1%	?
CCCOc1ccc2oc(=O)c3c(c2c1)CCCN3C(=O)CN1CCCC(C(=O)OCC)C1 (stereo not given)	-7.3%	9.6	?	-4.3%	0.0%	23.1µM*
O=C(Nc1ccc(Cl)nc1)c1cccn2cncc12	/	/	/	/	40.6%[176 µM]	/
O=C(N[C@@H]1CN(c2ncccn2)C[C@H]1CO)c1ccncc1	/	/	/	/	26.6%	/
O=C(Nc1ccc(S(=O)(=O)N2CCOCC2)cc1)c1ccc(Cl)c([N+](=O)[O-])c1	-32.8%	-96.1*	13µM*	?	21.1%	13µM*
COc1ccc(OC)c(CCNC(=O)C(=O)Nc2ccc3nc4n(c(=O)c3c2)CCCCC4)c1	0.4%	-15.4	13µM*	-0.1%	1.3%	14.6µM*
COc1cc(Cl)cc(/C=C/c2ccc3cccc(O)c3n2)c1OC	0.0%	34.5	?	5.4%	26.7%	23.1µM*
O=C(Nc1nnc2n1CCS2)c1cc(C(F)(F)F)cc(C(F)(F)F)c1	/	/	5.8µM*	/	-0.4%	4.61µM*
c1ccc2sc(CCCn3cc(-c4cncnc4)nn3)nc2c1	/	/	/	/	6.0%	/
CNCCOc1ccccc1C(C)(C)C	1.6%	3.4	-28.4%	-7.0%	?	?
